Active and inactive are the calls of the source. Calls follow the shape of the dose curve; as a rule, active = well fitted activation curve with a large enough effect in the repeat runs; inconclusive = weak or mixed curves; inactive = flat fitted curve, though single readings scatter.
assay: Caspase-3/7 induction in CHO-K1 cells by small molecules, qHTS assay (AID 1346980); settings: CHO-K1 caspase-3/7 induction, Caspase-Glo luminescence, 17 h; series mostly up to 92.4 µM; caspase-3/7 activation: at the top concentration; also: nearly all actives have a fitted effect of over 15% in size
Excerpt: National Center for Advancing Translational Sciences [NCATS]
NIH Chemical Genomics Center [NCGC]
U.S. Environmental Protection Agency [EPA]
National Institutes of Environmental Health Sciences [NIEHS]
National Toxicology Program [NTP]
Apoptosis is a process of programmed cell death and plays a central role in the development of multicellular organisms. It is a highly regulated process and induces cell death by activating caspases, which are the members of cysteine aspartic acid-specific protease (caspase) family. Caspases involved in apoptosis are classified by their mechanism of action as initiator caspases (caspase-2, -8, -9 and -10) and executioner caspases (caspase-3, -6, and -7). Inhibition of apoptosis results in number of cancers, autoimmune diseases, inflammatory diseases and viral infection. To identify small molecule compounds that induce apoptosis, a homogeneous, luminescent Caspase-Glo 3/7 assay was used. Wild type CHO-K1 cells were used to screen Tox21 libraries for identifying caspase-3/7 activity inducers.
CHO-K1 cells were dispensed at 1,500 per well in 5uL of culture medium into white solid bottom 1536-well plates (Corning Life Sciences, Corning, NY) using a Multidrop Combi (Thermo Scientific, Waltham, MA) dispenser. The assay plates were incubated at 37 C and 5% CO2 for 5hr, and then 23nL of compounds dissolved in DMSO and positive control were transferred using a Pintool station (Wako, San Diego, CA). The assay plates were incubated at 37C and 5% CO2 for 17hr. For caspase-3/7 activity read, 4uL of Caspase-Glo 3/7 reagent (Promega Corporation, Madison, WI) was added to each well of the assay plates using Flying Reagent Dispenser (FRD, Aurora Discovery, San Diego, CA) and incubated the assay plates at room temperature for 30min. The luminescence signal was quantified using a ViewLux plate reader (Perkin Elmer, Shelton, CT).
% is scaled to controls: 0 for no effect and ±100 for the full control effect.

Structure (SMILES)	caspase-3/7 activation
C=CC(OCC)OCC	-0.301% (inactive)
N[C@@H](CCC(=O)N[C@@H](CS)C(=O)NCC(=O)O)C(=O)O	-0.229% [at 19 µM] (inactive)
Cc1cccc(OCC(O)CNC(C)(C)C)c1C (stereo not given)	1.56% [at 42.5 µM] (inactive)
CCOC(=O)c1ccc(OC(=O)CCCCCN=C(N)N)cc1	-1.54% [at 42.5 µM] (inactive)
CC(C(=O)O)c1ccc2c(c1)CC(=O)c1ccccc1S2 (stereo not given)	0.513% [at 42.5 µM] (inactive)
OC[C@H](Cc1cccc(O)c1)[C@H](CO)Cc1cccc(O)c1	-0.202% (inactive)
CC(C)C(=O)OCCc1ccccc1	0.105% (inactive)
CC(C)CCCCOC(=O)c1ccccc1C(=O)OCCCCC(C)C	0.949% (inactive)
CCCC/C=C\CCCCCCCCCC=O	1.66% (inactive)
O=S(=O)(O)CCN1CCN(CCO)CC1	-1.82% (inactive)
CCOc1cc(NC(C)=O)ccc1C(=O)OC	1.64% [at 42.5 µM] (inactive)
C[Si](C)(C)C	0.908% (inactive)
COc1ccc(C2CNC(=O)C2)cc1OC1CCCC1 (stereo not given)	2.25% [at 42.5 µM] (inactive)
COCCOC(=O)C1=C(C)NC(C)=C(C(=O)OC(C)C)C1c1cccc([N+](=O)[O-])c1 (stereo not given)	0.009% [at 42.5 µM] (inactive)
CCCC(=O)C(C)=O	0.152% (inactive)
O=C(NCCc1c[nH]c2ccccc12)c1cccnc1	-0.988% [at 42.5 µM] (inactive)
Brc1ccc(-c2ccccc2)cc1	0.833% (inactive)
COc1cc(N)ccc1C	-0.637% (inactive)
COc1cc(C(=S)N2CCOCC2)cc(OC)c1OC	-0.811% [at 42.5 µM] (inactive)
O=C(O)Cc1cn(-c2ccccc2)nc1-c1ccc(Cl)cc1	-0.789% [at 42.5 µM] (inactive)

Structure (SMILES)	caspase-3/7 activation
Cc1ccsc1/C=C/C1=NCCCN1C	1.12% [at 42.5 µM] (inactive)
CNS(=O)(=O)CCc1ccc2[nH]cc(C3CCN(C)CC3)c2c1	0.392% [at 42.5 µM] (inactive)
Cc1cc(C(C)(C)C)c(O)c(C)c1CC1=NCCN1	1.66% [at 42.5 µM] (inactive)
O=C1c2ccccc2C(=O)C1c1ccccc1	-1.73% [at 42.5 µM] (inactive)
CCOc1cc([N+](=O)[O-])c(OCC)cc1N1CCOCC1	0.967% (inactive)
Cc1cccc2nccnc12	0.392% (inactive)
O=Cc1ccc(Cl)c(Cl)c1	0.107% (inactive)
CCCCCCCCC(=O)Cl	-0.0064% (inactive)
NCCS	0.0721% [at 42.5 µM] (inactive)
CCCOC(OCCC)OCCC	-0.758% (inactive)
C[C@@H](O)[C@H]1C(=O)N2C(C(=O)O)=C(SCCN=CN)C[C@H]12	-0.142% [at 42.5 µM] (inactive)
OCCCCC(O)CO (stereo not given)	0.261% (inactive)
CCCC/C=C/C=C\C=O	3.03% (inactive)
CC(COC(C)(C)C)OCCCO (stereo not given)	0.671% (inactive)
CC(N)C(=O)OC(C)(C)Cc1ccc(Cl)cc1 (stereo not given)	0.354% [at 42.5 µM] (inactive)
Oc1cn2c(n1)Nc1ccc(Cl)c(Cl)c1C2	-0.902% [at 19 µM] (inactive)
COc1ccc2c(c1)C(=O)N(CCc1ccc(S(=O)(=O)NC(=O)NC3CCCCC3)cc1)C(=O)C2(C)C	-0.726% [at 42.5 µM] (inactive)
CC(C)C(=O)OCc1cccc(OC(=O)[C@@H]2N3C(=O)[C@@H](NC(=O)Cc4ccccc4)[C@H]3SC2(C)C)c1	-0.323% [at 42.5 µM] (inactive)
COc1ccc(S(=O)(=O)N2c3ccc(Cl)cc3[C@@](O)(c3ccccc3Cl)[C@H]2C(=O)N2CCC[C@@H]2C(N)=O)cc1OC	-0.122% [at 42.5 µM] (inactive)
O=S(=O)(O)c1cc(O)c2ccc(Nc3ccccc3)cc2c1	-0.625% (inactive)
